From PubChem
Compounds with a hit are over-represented: about 7.5% of the library has one in this group of screens.
VP16 counter: Gal4-VP16 reporter inhibition counter-screen; Drosophila S2 Gal4-VP16 UAS-luciferase, luminescence, 20 h; Potency, µM (titrated, usually from 53.6 µM), for the others: at the highest dose activity, negative = inhibition, most hits filed as inhibitors; 3.5% of 310,000 active;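 note: Gal4-VP16 expression switched on by copper sulfate through the metallothionein promoter; potency is the fitted concentration of half-maximal effect; nearly all actives have a fitted effect of over 50% in size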
B2AR arrestin: recruits beta-arrestin to the human beta2-adrenergic receptor; beta-arrestin recruitment to beta2AR, cell-based reporter; 0.02% of 330,000 active; Potency, µM (titrated, usually from 46.1 µM), inactives show at the top dose activation, most hits filed as activators;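 note: potency is the fitted concentration of half-maximal effect; 0% = DMSO controls and full agonism = EC100 isoproterenol or metaproterenol; nearly all actives have a fitted effect of over 65% in size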
RORg inh: ROR gamma (mouse) transcription inhibition | P51450 | Drosophila S2 Gal4-RORgamma UAS-luciferase reporter, 20 h | Potency, µM (series often up to 53.6 µM), for the others: top-dose activity change, negative = inhibition, hits mostly inhibitors | 5.4% of 310,000 active | AID 2551; note: potency is the fitted concentration of half-maximal effect; nearly all actives have a fitted effect of over 60% in size
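Luminescence from a UAS-regulated Photinus luciferase reporter in stably transfected Drosophila Schneider cells is measured; decreased signal marks ROR gamma inhibition. Fusion expression is induced by 700 uM copper sulfate for 20 hr.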
TSHR antagonist: antagonists of human thyroid stimulating hormone receptor; activity change, negative = inhibition, % at 11.5 µM; P16473; 0.2% of 330,000 active; TSHR-expressing cells, TSH-stimulated cAMP HTRF, 2 h; hits give low values;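 active = activity change below a set negative limit, meaning inhibition stronger than a set level, cut at about -70% in these data; inconclusive = activity change between two set negative limits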
Target sequence (P16473 whole entry, looked up): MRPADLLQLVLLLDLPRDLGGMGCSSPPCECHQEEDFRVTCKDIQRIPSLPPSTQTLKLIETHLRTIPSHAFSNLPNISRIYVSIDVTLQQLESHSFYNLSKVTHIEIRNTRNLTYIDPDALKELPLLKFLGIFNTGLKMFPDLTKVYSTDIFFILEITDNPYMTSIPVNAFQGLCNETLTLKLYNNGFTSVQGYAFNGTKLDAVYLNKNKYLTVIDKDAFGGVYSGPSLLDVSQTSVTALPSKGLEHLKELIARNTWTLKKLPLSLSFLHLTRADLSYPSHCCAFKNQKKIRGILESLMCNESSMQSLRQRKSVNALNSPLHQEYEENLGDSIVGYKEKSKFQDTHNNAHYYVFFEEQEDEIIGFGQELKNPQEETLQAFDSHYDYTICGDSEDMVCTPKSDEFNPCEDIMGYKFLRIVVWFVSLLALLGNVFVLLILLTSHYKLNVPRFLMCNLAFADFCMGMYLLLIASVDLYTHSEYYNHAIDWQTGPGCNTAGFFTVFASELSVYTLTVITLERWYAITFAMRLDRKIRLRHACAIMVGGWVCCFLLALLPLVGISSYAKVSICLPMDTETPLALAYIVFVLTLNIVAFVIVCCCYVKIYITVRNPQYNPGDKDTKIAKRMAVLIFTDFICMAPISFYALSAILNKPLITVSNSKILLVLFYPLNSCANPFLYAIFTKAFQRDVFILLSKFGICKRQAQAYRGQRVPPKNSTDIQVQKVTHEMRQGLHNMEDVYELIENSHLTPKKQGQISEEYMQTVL
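Competitive HTRF cAMP read-out (cryptate anti-cAMP antibody, cAMP-d2; 30 min, room temperature) in freshly harvested TSHR cells. Compounds added before TSH at EC80 (4nM final), followed by 2 hours' incubation at 37 deg C.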
ELG1 repair inh: ELG1-dependent DNA repair inhibition; HEK293T ELG1-luciferase reporter, luminescence, 16 h; DNA damage induced by 5-fluorouridine; Potency, µM (highest dose often 46.1 µM), for the others: at the top dose activity change, negative = inhibition, most hits filed as inhibitors; 2.3% of 330,000 active; note: potency is the fitted concentration of half-maximal effect; nearly all actives have a fitted effect of over 55% in size
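Reporter activity after DNA damage by 5-fluorouridine is monitored. Compound-treated cells incubate 16 hr at 37 °C, then ONE-Glo is added for 30 min before luminescence reading.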
* marks the source's active call; other numbers are inactive results; ? = inconclusive; . = no result given; ! = a repeat was not active; [ ] = dose if it differs, or a comment. Unless noted, calls come from the whole dose curve; as a rule, active = well fitted curve in the direction sought with a large enough effect; inconclusive = small, poorly fitted or top-dose-only effect, or another doubt; inactive = no such curve, though single readings can be large; an effect the other way counts as inactive or inconclusive. Unless noted, % is set by controls: 0 for no effect and ±100 for the full control effect.

SMILES | VP16 counter | B2AR arrestin | RORg inh | TSHR antagonist | ELG1 repair inh
CC(C)(C)c1ccc(OCCOc2ccc(C(C)(C)C)cc2NC=O)c(NC=O)c1 | ? | -1% | ? | -17 | ?
COC(=O)c1scc(S(=O)(=O)C(C)C)c1N/N=C(\C#N)C(=O)c1ccc(Cl)cc1 | ? | 0% | -30% | -11 | 13µM*
Cc1ccc(NC(=O)c2cccc(S(=O)(=O)N(C)c3ccccc3)c2)cc1S(=O)(=O)N1CCOCC1 | -6% | -1% | 37% | -20 | 13µM*
C=C1/C(=C\C=C2/CCC[C@]3(C)[C@@H]([C@H](C)CCCC(C)(C)O)CC[C@@H]23)C[C@@H](O)C[C@@H]1O | ? | 0% | 10µM*! | -25 | .
Cc1ccccc1-c1nnc(SCC(=O)NC2CCS(=O)(=O)C2)n1C (centres undefined) | . | 0% | . | . | 0%
COC(=O)[C@H]1[C@H]2CC3c4[nH]c5ccccc5c4CCN3C[C@@H]2CC[C@@H]1O (some centres undefined) | 1% | . | 5% | . | .
COc1ccc2c(C)c(C(=O)N3CCN(Cc4ccccc4)CC3)oc2c1 | 9% | 0% | ? | -19 | ?
O=C(Nc1ccc(CN2CCOCC2)cc1)c1cc2ccccc2o1 | ? | 0% | 11µM* | -5 | ?
Cc1ccccc1-n1c(C)n[nH]c1=S | -5% | 0% | ? | 9 | 2%
COC(=O)c1ccccc1C(=O)c1ccc(OCCN2CCCCC2)cc1 | -7% | . | -9% | . | .
CC(=O)Oc1ccc(C2(C)CC(C)(C)Oc3cc(OC(C)=O)ccc32)c(OC(C)=O)c1 (centres undefined) | 5% | 0% | 23% | -8 | 1%
COc1ccc(S(=O)(=O)N(C(C)=O)c2ccc(OC(C)=O)c3ccccc23)cc1[N+](=O)[O-] | ? | 0% | ? | 2 | 15µM*
Cc1ccc(C(=O)N2N=C(c3ccccc3)CC2(O)C(F)(F)F)o1 (centres undefined) | -11% | 0% | -4% | 8 | -4%
O=C(NNC(=S)NCc1ccco1)c1ccc(Cl)s1 | -12% | -1% | 1.8µM* | -2 | -10%
S=c1[nH]cc(Cc2ccccc2)s1 | ? | -1% | 13µM* | -4 | -13%
Cc1ccc(C(=O)Nc2nc3ccccc3c(=O)s2)cc1 | ? | 0% | 14µM* | 22 | ?
COC(=O)[C@@H]1C[C@H]1[C@@H](NC(C)=O)c1ccccc1 | -6% | . | 17% | . | .
Cn1c(=O)c2c(nc(CN3CCN(Cc4ccccc4)CC3)n2Cc2cccc(Cl)c2)n(C)c1=O | 1% | 0% | 3% | -5 | 12µM*
COC(=O)N[C@@H](CCc1ccccc1)[C@]1(C(C)=O)CCCC1=O | -5% | . | ? | . | .
CC(=O)C1=C(C)NC(SCC(=O)c2cc(Cl)ccc2Cl)=C(C#N)C1c1ccco1 (centres undefined) | 3.5µM* | 0% | 6.3µM* | -14 | ?
CSc1cccc(CN2CCC(n3nccc3NC(=O)C3CC3)CC2)c1 | 3% | 0% | -1% | 30 | 6%
COc1cccc(NC(=O)c2nc(S(C)(=O)=O)ncc2Cl)c1 | 5µM* | 0% | 4µM* | -45 | ?
CCNc1c(NS(=O)(=O)c2ccc(Cl)s2)c(=O)oc2ccccc12 | -3% | 0% | 12% | 7 | -11%
Cc1ccccc1NC(=S)N(Cc1ccco1)C(C)c1ccccn1 (centres undefined) | ? | 0% | 13µM* | 3 | 13%
Cc1ccccc1NS(=O)(=O)c1ccc(NS(=O)(=O)c2cccs2)cc1 | 9% | 0% | ? | 19 | 5%
SMILES | VP16 counter | B2AR arrestin | RORg inh | TSHR antagonist | ELG1 repair inh
O=C(Nc1nc(=O)c2ccccc2s1)c1ccccc1 | 6.3µM* | -1% | 7.1µM* | -12 | ?
CCOC(=O)c1c(C)[nH]c(C(=O)CN2C(=O)NC(CC)(c3ccccc3)C2=O)c1C (centres undefined) | 0% | 0% | 15% | 16 | 16µM*
COc1ccc(/C=N\NC(=O)CCN2CCN(c3ccccc3)CC2)cc1OC | -15% | 0% | 11% | 0 | -48%
Cc1ccsc1/C=N/Nc1ncc(Cl)cc1Cl | 5µM* | 0% | 7.1µM* | -2 | ?
Cc1ccc(S(=O)(=O)Nc2ccccc2-c2ccccc2)cc1 | -2% | 0% | -30% | -8 | ?
CC(/C=N/NC(=O)c1cc(-c2cccnc2)nc2c1c(C)nn2-c1ccccc1)=C\c1ccccc1 | -3% | 0% | ? | -2 | 5.8µM*
COc1cc(/C=N/NC(=O)c2[nH]nc3c2CCc2ccccc2-3)ccc1O | -23% | -1% | 6% | 13 | ?
COc1cccc(C2=CC(c3ccccc3)n3nnnc3N2)c1 (centres undefined) | 35µM* | -1% | ? | -17 | 3%
CC(C)COC(=O)NCC12C=CC(O1)C1C(=O)N(c3ccc(Cl)cc3)C(=O)C12 (centres undefined) | 20µM* | 0% | 4µM* | -6 | 2%
Cc1cccc(C)c1NC(=O)/C(=C/c1ccco1)c1ccccc1 | 13µM* | 0% | ? | 0 | 1%
COc1cc(NC(=S)NCc2ccco2)cc(OC)c1OC | 20µM* | -1% | 11µM* | 5 | -5%
COc1ccccc1CNC(=O)C1CCC1 | 0% | -4% | -13% | 3 | 18%
COc1ccc(-c2c(-c3ccc(O)cc3O)n[nH]c2C(F)(F)F)cc1 | 10µM* | 0% | -68% | -14 | -12%
Cc1cc(C)n(-c2nc3ccccc3c(=O)n2OCc2ccc(F)cc2)n1 | ? | 1% | ? | -8 | ?
CC(C)n1cc(CN2CCCC(CNS(=O)(=O)c3cccc4cccnc34)C2)cn1 (centres undefined) | -5% | 3% | -28% | 20 | 19%
COc1ccc(-c2csc(N3C(=O)CNC3=S)n2)cc1 | ? | 0% | ? | -3 | ?
